Compounds without any hit were thinned out: in the full panel of roughly 83,000, 20% have a hit.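 Cell lines were cultured in 96-well plates, exposed to a single compound concentration, and assessed for percent growth 48 hours later.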 A number with no mark means an inactive call. Activity calls are given as the source filed them. How the source made its calls: active means growth percent below 10; inactive means the rest.
Tests used:
Experiment in all cases: NCI-60 one-dose screen, 48 h (100 = growth as untreated, 0 = no growth, -100 = all killed)
Conditions in all cases: 10 µM
SR leukemia = system: SR leukemia
RPMI-8226 leukemia = system: RPMI-8226 leukemia
OVCAR-8 ovarian = system: OVCAR-8 ovarian
OVCAR-5 ovarian = system: OVCAR-5 ovarian
OVCAR-4 ovarian = system: OVCAR-4 ovarian
OVCAR-3 ovarian = system: OVCAR-3 ovarian
HS 578T breast = system: HS 578T breast
NCI/ADR-RES ovarian = system: NCI/ADR-RES ovarian
T-47D breast = system: T-47D breast
BT-549 breast = system: BT-549 breast
MDA-MB-435 melanoma = system: MDA-MB-435 melanoma
SW-620 colon = system: SW-620 colon
MCF7 breast = system: MCF7 breast
HCT-116 colon = system: HCT-116 colon
HCC-2998 colon = system: HCC-2998 colon
KM12 colon = system: KM12 colon
SK-OV-3 ovarian = system: SK-OV-3 ovarian
IGROV1 ovarian = system: IGROV1 ovarian

| SMILES | growth (SR leukemia) | growth (RPMI-8226 leukemia) [%] | growth (OVCAR-8 ovarian) | growth (OVCAR-5 ovarian) [%] | growth (OVCAR-4 ovarian) [%] | growth (OVCAR-3 ovarian) [%] | growth (HS 578T breast) [%] | growth (NCI/ADR-RES ovarian) [%] | growth (T-47D breast) | growth (BT-549 breast) [%] | growth (MDA-MB-435 melanoma) [%] | growth (SW-620 colon) | growth (MCF7 breast) | growth (HCT-116 colon) | growth (HCC-2998 colon) [%] | growth (KM12 colon) [%] | growth (SK-OV-3 ovarian) [%] | growth (IGROV1 ovarian) |
| --- | --- | --- | --- | --- | --- | --- | --- | --- | --- | --- | --- | --- | --- | --- | --- | --- | --- | --- |
| COc1cc2cc(Oc3ccc(NC(=O)c4cc(C(F)(F)F)cc(C(F)(F)F)c4)cc3)c(C)nc2cc1OC | 52.8% | 17.7 | 48.2% | 67.7 | 52.4 | 15.2 | 73.1 | 46.3 | 86.7% | 52.4 | 49.1 | 47.4% | 29.5% | 19.2% | 73.9 | 37.6 |  |  |
| O=C(CCc1nnc2sc(-c3cc(O)c(O)c(O)c3)nn12)c1nc2ccccc2[nH]1 | 49.6% | 87 | 94.7% | 117 |  | 119 | 88.2 | 94.2 | 83.9% | 107 | 98.9 | 116% | 85.8% | 85.7% | 111 | 105 | 104 | 109% |
| COc1ccc([C@H]2[C@H](C(=O)Nc3cccnc3)c3ccccc3C(=O)N2c2ccccc2)cc1 | 46.3% |  | 96.1% | 114 | 98.2 | 100 | 71 | 97 | 74% | 90.5 | 99.1 | 91.4% | 95.7% | 49.4% | 100 | 60.7 | 96.4 | 81.4% |
| CCOC(=O)CN(c1sc(C)c(C)c1C(=O)OCC)S(=O)(=O)c1ccc(C)cc1 | 96.9% | 98.2 | 105% | 107 |  | 109 | 95.9 | 88 | 88.5% | 102 | 102 | 100% | 100% | 95.5% | 100 | 96 | 87.1 | 111% |
| COc1ccc(/C=c2\sc3n(c2=O)C(c2cc(OC)c(OC)c(OC)c2)C=C(c2ccc(OC)c(OC)c2)N=3)cc1OC (stereo not given) | 91.5% | 63.7 | 98.8% |  |  | 103 | 90.8 | 97.5 |  | 88.5 | 86.1 | 109% | 86.2% | 89.4% | 106 | 95.8 | 108 |  |
| Cc1cc(SCc2ccccc2)nc(N)n1 | 106% | 105 | 105% |  |  | 123 | 111 | 105 |  | 89.3 | 99.2 | 105% | 93.8% | 102% | 108 | 115 | 108 |  |
| CCOc1ccccc1/C=N/N1CCCCCC1 | 89.3% | 110 | 103% | 107 |  | 97.1 | 96 | 100 | 99.1% | 103 | 114 | 96.1% | 79.2% | 100% | 93.5 | 106 | 95.9 |  |
| COc1cc(C2CC(c3ccc4c(c3)OCO4)=NN2c2ccccc2)cc(OC)c1OC (stereo not given) | 71.9% | 75.7 | 99.3% |  |  | 89.8 | 93.6 | 77.7 |  | 71.9 | 30.7 | 89.4% | 87.4% | 93.5% | 83.2 | 60.9 | 107 |  |
| O=C(CCCNC(=O)c1nc(-c2ccccc2)n(-c2ccccc2)n1)NO | 106% |  | 96.9% | 118 | 118 | 108 | 105 | 109 | 94% | 106 | 109 | 106% | 92% | 85.6% | 98.9 | 110 | 97 | 101% |
| C=CCn1c(SCC(=O)Nc2ccc(C(=O)/C=C/c3ccc(Cl)cc3)cc2)nnc1-c1cc(-c2ccccc2)nc2ccccc12 | 6.5% (active) |  | 26.4% | 90.4 | 44.1 | 63.7 | 86.3 | 78.9 | 84.6% | 64.2 | 77.9 | 5.4% (active) | 12.2% | -22.9% (active) | 87.4 | 76.5 | 100 | -62% (active) |
| CCOC(=O)c1sc2ncnc(Nc3ccc(NC(=O)Nc4ccc(Cl)cc4)cc3)c2c1C | 44.3% |  | 38.7% | 99.2 | 53.4 | 62.9 | 41.4 | 37.2 | 45.4% | 61.8 | 59.4 | 63.7% | 52.1% | 17% | 90.3 | 55.3 | 74.6 | 92.3% |
| COc1cc(-c2nn(-c3cccc(NC(=O)CCNc4ccc(N5CCOCC5)cc4)c3)cc2-c2ccncc2)ccc1Cl | 5.07% (active) |  | 7.74% (active) | 49 | 26 | 14.1 | 29.7 | 36 | 15.2% | 19.8 | 14.3 | 18.6% | 7.35% (active) | 5.29% (active) | 43.3 | 20.4 | 34.7 | 27.3% |
| Nc1ccccc1NC(=O)c1ccc(CCCC(=O)Nc2ccc(C3CC3N)cc2)cc1 (stereo not given) | 31.5% |  | 17.3% | 33.1 | 49.7 | 25.4 | 36.7 | 98.6 | 7.85% (active) | 47.4 | 18 | 14.9% | 17.7% | 8.68% (active) | 19.5 | 45.2 | 32.4 | 44.3% |
| O=C(NCCCNS(=O)(=O)c1ccc(Cl)cc1)Nc1ccc(-n2cc(-c3ccncc3)c(-c3ccc(Cl)c(O)c3)n2)cc1 | 17% |  | 36% | 70.8 | 44.2 | 50 | 40.9 | 76.8 | 22.2% | 26.6 | 28.4 | 50.3% | 13.8% | 16.2% | 57.9 | 28.6 | 68.8 | 62% |
| CC(C)[N+]1(C)C2CC[C@@H]1CC(OC(=O)C(CO)c1ccccc1)C2 (stereo not given in full) | 123% |  | 104% | 108 | 110 | 125 | 104 | 101 | 96.6% | 106 | 104 | 101% | 111% | 107% | 103 | 115 | 116 | 119% |
| COc1cc2c3c(n([C@@H]4CCOC4)c(=O)c2cc1OC)-c1cc2c(cc1C3=O)OCO2 | 15.1% |  | 36.7% | 77 | 72.2 | 52.3 | 109 | 30.1 | 21.7% | 46.2 | 62.7 | 50.2% | 13.5% | 27.1% | 70.9 | 62.4 | 24.7 | 67.8% |
| O=c1cn[nH]c2ccc(Br)cc12 | 89.4% |  | 98.8% | 108 | 109 | 105 | 99.4 | 105 | 83% | 105 | 111 | 103% | 105% | 97.8% | 108 | 98.7 | 98.6 | 102% |
| O=C1c2c(c3c4ccccc4n(CCCCCCN4CCOCC4)c3c3[nH]c4ccccc4c23)C(=O)N1O | -26.2% (active) |  | 3.72% (active) | 127 | 103 | 88.7 | 106 | 43.9 | 79.9% | 91.9 | 56.4 | 4.79% (active) | 6.49% (active) | -16% (active) | 87.8 | 78 | 93 | 40.6% |
